Laboratory results published in PubChem BioAssay (Tox21).
Records with an inconclusive call do not appear. The source made the active and inactive calls. Unless noted, the call rests on the fitted dose curve; in most records, active means well fitted curve in the direction sought with a large enough effect in the repeat runs; inconclusive means weak or mixed curves; inactive means no such curve, though single readings can be large; an effect the other way counts as inactive or inconclusive.

Legend:
[1] = qHTS assay to identify small molecule agonists of the hypoxia (HIF-1) signaling pathway - cell viability counter screen (AID 1224844; calls by dose curve; further: nearly all actives have a fitted effect of over 50% in size)
Summary of the method: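 ME-180 HRE-bla cells, 2,000/well, 0.5% dialyzed FBS; 5 hr settle, 17 hr compound at 37C/5% CO2; CCF4-AM reporter read first, then CellTiter-Glo luminescence after 30 min RT.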

[2] = qHTS assay to identify small molecule agonists of H2AX (AID 1224845; active means well fitted activation curve with a large enough effect in the signal ratio in the repeat runs, not every such curve was filed as active; the % refers to the signal ratio)
Summary of the method: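 Wild-type CHO-K1 cells, plated overnight, exposed 3hr at 37C to 15 concentrations (0.76% DMSO final). Lysed, then HTRF anti-pH2AX (S139) cryptate and anti-H2AX-d2 antibodies, 24 hr room temperature; 665/620 nm emission read.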

[3] = qHTS assay to identify small molecule agonists of the hypoxia (HIF-1) signaling pathway (AID 1224846; active means well fitted activation curve with a large enough effect in the signal ratio in the repeat runs, not every such curve was filed as active; the % refers to the signal ratio)
Summary of the method: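 Cell line: CellSensor HRE-bla ME-180; 2,000 cells/well; 0.5% dialyzed FBS; 5 h preincubation; DMSO compound pin transfer; 17 h, 37C, 5% CO2; CCF4-AM added; bla FRET signal scored for activation.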

[4] = qHTS RealTime-Glo MT Cell Viability Assay in HepG2 cells - 24 hour (AID 1224867); further: nearly all actives have a fitted effect of over 50% in size
Summary of the method: (§1)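 Viability was tracked continuously by NanoLuc luminescence from prosubstrate reduced by living HepG2 cells, at successive time points over 40 h of compound exposure. Cells with reagent were preincubated 5 h at 37 °C before compound addition.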

[5] = qHTS RealTime-Glo MT Cell Viability Assay in HEK293 cells - 32 hour (AID 1224868); further: top concentration of the series differs between compounds; nearly all actives have a fitted effect of over 50% in size
Summary of the method: (§2)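 Viability tracked continuously by luminescence as live cells reduce a prosubstrate for NanoLuc; HEK293 cells preincubated 5 h, compound-treated at 37 C, and read at 0, 8, 16, 24, 32 and 40 h.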

[6] = A CellTox Green Cytotoxicity Assay to monitor cytotoxicity in HEK293 cells - 0 hour (AID 1224869); further: nearly all actives have a fitted effect of over 50% in size
Summary of the method: (§3)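 Nonlytic real-time cytotoxicity: HEK293 + CellTox Green reagent plated, 5 h preincubation, pintool compound addition (23 nL in DMSO), 37 C for 40 h, fluorescence measured at successive time points.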

[7] = qHTS RealTime-Glo MT Cell Viability Assay in HepG2 cells - 40 hour (AID 1224870); further: nearly all actives have a fitted effect of over 50% in size
Summary of the method: (§4)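 HepG2 cells (600/well) mixed with RealTime-Glo MT reagent, settled 5 h at 37 C/5% CO2 before compound addition. Nonlytic NanoLuc luminescence from viable-cell prosubstrate reduction read repeatedly during 40 h treatment at 37 C.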

[8] = A CellTox Green Cytotoxicity Assay to monitor cytotoxicity in HEK293 cells - 40 hour (AID 1224871); further: nearly all actives have a fitted effect of over 45% in size
Summary of the method: as §3

[9] = qHTS RealTime-Glo MT Cell Viability Assay in HEK293 cells - 16 hour (AID 1224872)
Summary of the method: as §2

[10] = qHTS RealTime-Glo MT Cell Viability Assay in HepG2 cells - 8 hour (AID 1224873); further: nearly all actives have a fitted effect of over 55% in size
Summary of the method: as §4

[11] = qHTS RealTime-Glo MT Cell Viability Assay in HEK293 cells - 40 hour (AID 1224874); conditions: RealTime-Glo luminescence; max response: active compounds read low; further: nearly all actives have a fitted effect of over 50% in size
Summary of the method: (§5)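 Cells were seeded together with NanoLuc luciferase and a prosubstrate that viable cells reduce to a luciferase substrate. After a 5 h incubation at 37 C/5% CO2, compounds were added and luminescence was measured repeatedly during 40 h of treatment.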

[12] = A CellTox Green Cytotoxicity Assay to monitor cytotoxicity in HEK293 cells - 24 hour (AID 1224875); further: series mostly up to about 77 µM; nearly all actives have a fitted effect of over 45% in size
Summary of the method: as §3

[13] = A CellTox Green Cytotoxicity Assay to monitor cytotoxicity in HepG2 cells - 16 hour (AID 1224876); further: nearly all actives have a fitted effect of over 45% in size
Summary of the method: (§6)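 Read-out is fluorescence of a cyanine dye excluded from live cells that stains DNA of dead HepG2 cells, with signal proportional to cytotoxicity. Plates were read at 0, 8, 16, 24, 32 and 40 h after compound addition.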

[14] = qHTS RealTime-Glo MT Cell Viability Assay in HepG2 cells - 32 hour (AID 1224877); further: nearly all actives have a fitted effect of over 55% in size
Summary of the method: as §1

[15] = A CellTox Green Cytotoxicity Assay to monitor cytotoxicity in HepG2 cells - 24 hour (AID 1224878); further: nearly all actives have a fitted effect of over 45% in size
Summary of the method: as §6

[16] = A CellTox Green Cytotoxicity Assay to monitor cytotoxicity in HepG2 cells - 40 hour (AID 1224879); further: nearly all actives have a fitted effect of over 40% in size
Summary of the method: as §6

[17] = qHTS RealTime-Glo MT Cell Viability Assay in HEK293 cells - 0 hour (AID 1224880)
Summary of the method: as §5

[18] = qHTS assay to identify small molecule agonists of H2AX - cell viability counter screen (AID 1224847; calls by dose curve; further: top concentration of the series differs between compounds; nearly all actives have a fitted effect of over 30% in size)
Summary of the method: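 CHO-K1 cells plated overnight at 37C, then exposed 3 h at 37C to compounds at 15 concentrations (0.76% DMSO final). Viability by CellTiter-Glo luminescence after 30 min at room temperature.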

[19] = qHTS assay to identify small molecule antagonists of the estrogen related receptor (ERR) signaling pathway from Tox21 library (AID 1224848); further: nearly all actives have a fitted effect of over 50% in size
Summary of the method: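 ERR reporter cell line (from NTP) seeded 2,000 cells/well, rested 6 h at 37 C/5% CO2, then pin-dosed with compounds in DMSO. After 18 h at 37 C, ONE-Glo added; luminescence read after 30 min at room temperature.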

[20] = qHTS assay to identify small molecule agonists of the estrogen related receptor (ERR) signaling pathway from Tox21 library (AID 1224849; calls by dose curve; further: nearly all actives have a fitted effect of over 15% in size)
Summary of the method: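 ERR cells, 6 h pre-incubation 37 C/5% CO2; cpd in DMSO pinned; 18 h 37 C; ONE-Glo added, 30 min RT; luminescence read. Agonist mode, qHTS.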
On the % scale 0 is the no-effect control and ±100 the full control effect.

Cc1ccccc1N=C(N)N=C(N)N
inactive: Potency [1] | Potency [2] | outcome [3] | outcome [4] | Potency [5] | outcome [6] | Potency [7] | Potency [8] | Potency [9] | outcome [10] | max response [11] -9.52% | outcome [12] | outcome [13] | Potency [14] | outcome [15] | Potency [16] | Potency [17]

C[N+]1(C)CCCC(OC(=O)C(O)(c2ccccc2)c2ccccc2)C1 (stereo not given)
inactive: Potency [1] | Potency [2] | outcome [18] | Potency [19] | outcome [20] | outcome [4] | Potency [5] | outcome [6] | Potency [7] | Potency [8] | outcome [10] | max response [11] -4.47% | outcome [12] | outcome [13] | Potency [14] | outcome [15] | Potency [16] | Potency [17]

CN(C)CCCCCCN(C)C
inactive: Potency [1] | Potency [2] | outcome [18] | Potency [19] | outcome [20] | outcome [4] | Potency [5] | outcome [6] | Potency [7] | Potency [8] | Potency [9] | outcome [10] | max response [11] -6% | outcome [12] | outcome [13] | Potency [14] | outcome [15] | Potency [16] | Potency [17]

CCCCc1ccc2c(n1)[C@@H](c1ccc(OC)cc1C[C@H](C)C(=O)O)[C@H](C(=O)O)[C@H]2c1ccc2c(c1)OCO2
inactive: Potency [1] | Potency [2] | outcome [3] | outcome [4] | Potency [5] | Potency [8] | Potency [9] | outcome [10] | max response [11] 0.185% | outcome [12] | outcome [13] | Potency [14] | outcome [15] | Potency [16] | Potency [17]

CC(=O)N[C@H]1[C@H]([C@H](O)[C@H](O)CO)OC(C(=O)O)=C[C@@H]1N=C(N)N
inactive: Potency [1] | Potency [2] | outcome [3] | outcome [4] | Potency [5] | outcome [6] | Potency [8] | Potency [9] | outcome [10] | max response [11] 2.18% | outcome [12] | outcome [13] | Potency [14] | outcome [15] | Potency [16] | Potency [17]

CCCCCCC1CCC(=O)O1 (stereo not given)
inactive: Potency [1] | Potency [2] | outcome [3] | Potency [19] | outcome [4] | Potency [7] | Potency [8] | Potency [9] | outcome [10] | max response [11] 4.76% | outcome [12] | outcome [13] | Potency [14] | outcome [15] | Potency [16] | Potency [17]

NC(N)=NCCN1CCCCCCC1
inactive: activity change, negative = cytotoxicity [1] -1.67% [at 0.29 µM] | activation (H2AX phosphorylation) [2] 0.429% [at 0.582 µM] | activity change, negative = cytotoxicity [18] 0.639% [at 0.582 µM] | activity, negative = inhibition [19] 12.8% [at 0.349 µM] | activity change, negative = cytotoxicity [4] 0.287% [at 0.29 µM] | activity change, negative = cytotoxic [5] -3.18% [at 0.29 µM] | cytotoxicity [6] 4.87% [at 0.29 µM] | activity change, negative = cytotoxic [7] 0.511% [at 0.29 µM] | cytotoxicity increase [8] 1.15% [at 0.29 µM] | activity change, negative = cytotoxicity [9] -1.96% [at 0.29 µM] | viability change, negative = cytotoxic [10] 0.369% [at 0.29 µM] | max response [11] -2.62% | activity change [12] 3.96% [at 0.29 µM] | cytotoxicity increase [13] -11.2% [at 0.29 µM] | activity change, negative = cytotoxic [14] 0.55% [at 0.29 µM] | cytotoxicity [15] -13.4% [at 0.29 µM] | cytotoxicity increase [16] -13% [at 0.29 µM] | activity change, negative = cytotoxicity [17] -7.81% [at 0.29 µM]

CNCCO
inactive: Potency [1] | Potency [2] | outcome [3] | outcome [6] | Potency [7] | Potency [8] | outcome [10] | outcome [12] | outcome [13] | Potency [14] | outcome [15] | Potency [16] | Potency [17]

CO[C@@]1(NC(=O)CSC[C@@H](N)C(=O)O)C(=O)N2C(C(=O)O)=C(CSc3nnnn3C)CS[C@@H]21
inactive: Potency [1] | Potency [2] | outcome [18] | Potency [19] | outcome [20] | outcome [4] | Potency [5] | outcome [6] | Potency [7] | Potency [8] | outcome [10] | max response [11] -2.75% | outcome [12] | outcome [13] | Potency [14] | outcome [15] | Potency [16] | Potency [17]

CCCCCCCCCC[N+](C)(C)[O-]
inactive: Potency [1] | Potency [2] | outcome [18] | Potency [19] | outcome [4] | Potency [5] | outcome [6] | Potency [7] | Potency [8] | Potency [9] | outcome [10] | max response [11] -6.97% | outcome [12] | Potency [14] | Potency [17]

C=CCCC(=O)O
inactive: Potency [1] | Potency [2] | outcome [18] | Potency [19] | outcome [4] | outcome [6] | Potency [7] | Potency [8] | Potency [9] | outcome [10] | max response [11] 7.36% | outcome [12] | outcome [13] | Potency [14] | outcome [15] | Potency [17]

O=C(CO)[C@@H](O)[C@H](O)[C@H](O)CO
inactive: Potency [1] | Potency [2] | outcome [18] | Potency [19] | outcome [4] | outcome [6] | Potency [7] | Potency [8] | Potency [9] | outcome [10] | max response [11] 1.94% | outcome [12] | outcome [13] | Potency [14] | outcome [15] | Potency [16] | Potency [17]

Cc1nc(C2CCCCC2)c(-c2ccc(S(N)(=O)=O)c(F)c2)o1
inactive: Potency [1] | Potency [2] | outcome [3] | Potency [19] | outcome [4] | outcome [6] | Potency [8] | outcome [12] | outcome [13] | Potency [14] | outcome [15] | Potency [16] | Potency [17]

O=C(O)CNC(=O)c1ccc(CO)o1
inactive: Potency [1] | Potency [2] | outcome [3] | outcome [4] | Potency [5] | outcome [6] | Potency [7] | Potency [8] | Potency [9] | outcome [10] | max response [11] 3.96% | outcome [12] | outcome [13] | Potency [14] | outcome [15] | Potency [16] | Potency [17]

CCCCCCCCN1CCCC1=O
inactive: Potency [1] | Potency [2] | outcome [3] | Potency [19] | outcome [4] | outcome [6] | Potency [7] | Potency [8] | Potency [9] | outcome [10] | max response [11] -3.59% | outcome [12] | outcome [13] | Potency [14] | outcome [15] | Potency [16] | Potency [17]
